The values that follow come from PubChem BioAssay (Tox21).

Results filed as inconclusive are left out. Where a call stands in place of a potency, no number is given. The source made the active and inactive calls. Calls come from the whole dose curve; as a rule, active = well fitted activation curve with a large enough effect in the repeat runs; inconclusive = weak or mixed curves; inactive = no such curve, though single readings can be large or run the other way.
Potency is the fitted concentration of half-maximal effect.

This assay is described as follows: qHTS assay for small molecules that induce genotoxicity in human embryonic kidney cells expressing luciferase-tagged ATAD5 (AID 651632). Note: nearly all actives have a fitted effect of over 15% in size. The note with it: HEK293T ATAD5-luciferase induction, 16 h; series mostly up to 83.3 µM. From the text: U.S. Tox21 Program National Center for Advancing Translational Sciences [NCATS] NIH Chemical Genomics Center [NCGC] U.S. Environmental Protection Agency [EPA] National Institutes of Environmental Health Sciences [NIEHS] National Toxicology Program [NTP] U.S. Food and Drug Administration [FDA] Tox21 Assay Overview: As cancer cells divide rapidly and during every cell division they need to duplicate their genome by DNA replication. The failure to do so results in the cancer cell death. Based on this concept, many chemotherapeutic agents were developed but have limitations such as low efficacy and severe side effects etc. A new cell based assay was developed to find the compounds that effectively block DNA replication either by directly damaging DNA or by inhibiting other cellular mechanisms. Enhanced Level of Genome Instability Gene 1 (ELG1; human ATAD5) protein levels increase in response to various types of DNA damage. Using a luciferase reporter-gene tagged with ATAD5, a cell-based assay [developed by Kyungjae Myung, NHGRI, NIH] was used to measure the induction of ATAD5 in human embryonic kidney cells (HEK293T). So, increase in luciferase activity can be used to identify the compounds that cause genetic stress.
Tox21 Assay Protocol Summary: For genotoxicity screening, 2,000 cells in 5 uL/well were dispensed into white, solid-bottom 1536-well plates using a Multidrop Combi (Thermo Scientific) dispenser. Following transfer of 23 nL compound or DMSO vehicle by a pin tool, the plates were incubated 16 hr at 37C and 5% CO2. 5 ul Amplite (AAT Bioquest, Inc.) was then added to each plate and following 30 min incubation at room temperature, luciferase activity was quantified on a ViewLux CCD-based plate reader.
In general terms: Quantitative high-throughput screening tests each substance at several concentrations.
As to `C[N+](C)(C)CCOP(=O)(O)OP(=O)([O-])OC[C@H]1O[C@@H](n2ccc(N)nc2=O)[C@H](O)[C@@H]1O`, the Potency entry is “inactive”.

Turning to `NCCCC(=O)O`, the Potency entry is “inactive”.

Consider `O=C(O)COc1ccccc1/C=N/NC(=O)c1ccncc1`, for which the Potency result was “inactive”.

`Cc1cnc(C(=O)O)c[n+]1[O-]`: the Potency result is “inactive”.

For `COc1ccc(/C=N/NC(=O)c2ccncc2)c(C(=O)O)c1OC`, the Potency entry was “inactive”.

For `O=C1CC[C@@H](C(=O)N[C@H]2C[C@@H]2c2ccccc2)N1`, the Potency entry is “inactive”.

Regarding `Cc1c(N)nc([C@H](CC(N)=O)NC[C@H](N)C(N)=O)nc1C(=O)N[C@H](C(=O)N[C@H](C)[C@@H](O)[C@H](C)C(=O)N[C@H](C(=O)NCCc1nc(-c2nc(C(=O)NCCCCN=C(N)N)cs2)cs1)[C@@H](C)O)[C@@H](O[C@@H]1O[C@@H](CO)[C@@H](O)[C@H](O)[C@@H]1O[C@H]1O[C@H](CO)[C@@H](O)[C@H](OC(N)=O)[C@@H]1O)c1cnc[nH]1`, the Potency result is “inactive”.

In the case of `CC(C)c1ccc2sc3ccccc3c(=O)c2c1`, the Potency is 4330 nM (active).

Take `O=P(O)(O)OP(=O)(O)OP(=O)(O)O`: the Potency result is “inactive”.

For `CN1C(C(=O)Nc2ccccn2)C(=O)c2sc(Cl)cc2S1(=O)=O` (stereo not given), the Potency result is “inactive”.

Turning to `C[Se]CC[C@H](N)C(=O)O`, the Potency result is “inactive”.

Turning to `NC(=O)[C@H]1O[C@@H](O)[C@H](O)[C@@H](O)[C@@H]1O`, the Potency entry was “inactive”.

In the case of `CC1(C)S[C@@H]2[C@H](NC(=O)[C@H](N)c3ccc(O)cc3)C(=O)N2[C@H]1C(=O)O`, the Potency result was “inactive”.

As for `CO/N=C(\C(=O)N[C@@H]1C(=O)N2C(C(=O)O)=C(C[N+]3(C)CCCC3)CS[C@H]12)c1csc(N)n1`, the Potency entry was “inactive”.

Regarding `CCCCC[C@H](O)/C=C/[C@@H]1[C@@H](C/C=C\CCCC(=O)O)[C@@H](O)C[C@H]1O`, the Potency result was “inactive”.

Take `OCC1(CO)COC(C(Cl)(Cl)Cl)OC1`: the Potency entry was “inactive”.

Take `CCCCC/C=C\C=C\C(=O)OCC`: the Potency result was “inactive”.

As to `O=C(O)/C=C/C(=O)Nc1ccc(S(=O)(=O)Nc2nccs2)cc1`, the Potency result was “inactive”.

For `CCc1cn([C@H]2C[C@H](O)[C@@H](CO)O2)c(=O)[nH]c1=O`, the Potency entry is “inactive”.

Consider `C=C1[C@@H]2CC[C@@H](C2)C1(C)C`, for which the Potency result is “inactive”.

As for `CC/C=C\C/C=C\C/C=C\C/C=C\C/C=C\CCCC(=O)O`, the Potency result is “inactive”.

Take `Cc1cc(=O)c(C(=O)N[C@@H](C(=O)N[C@@H]2C(=O)N3C(C(=O)O)=C(CSc4nnnn4C)CS[C@H]23)c2ccc(O)cc2)c[nH]1`: the Potency result is “inactive”.

Regarding `CCN(CC)C(=O)[C@]1(c2ccccc2)C[C@@H]1CN`, the Potency entry is “inactive”.

Regarding `O=C1[O][Bi][O]c2ccccc21`, the Potency result was “inactive”.

As to `CCC(O)c1ccccc1` (stereo not given), the Potency result was “inactive”.

In the case of `CC(=O)Oc1cc(C(F)(F)F)ccc1C(=O)O`, the Potency entry is “inactive”.

For the compound `C[C@H](NCCc1ccc(O)cc1)[C@H](O)c1ccc(O)cc1`, the Potency result was “inactive”.

Take `Nc1nc(/C(=C/CC(=O)O)C(=O)N[C@@H]2C(=O)N3C(C(=O)O)=CCS[C@H]23)cs1`: the Potency entry is “inactive”.

For `CC1(C)S[C@@H]2[C@H](N3C(=O)C(c4ccccc4)NC3(C)C)C(=O)N2[C@H]1C(=O)O` (stereo not given in full), the Potency entry was “inactive”.

In the case of `O=[N+]([O-])c1ccc(O)c2ncccc12`, the Potency result is “inactive”.

On to `C=CC[N+]1([C@H]2C[C@H]3[C@@H]4CC[C@H]5C[C@H](O)[C@@H](N6CCOCC6)C[C@]5(C)[C@H]4CC[C@]3(C)[C@H]2OC(C)=O)CCCC1`, for which the Potency entry is “inactive”.

Turning to `CO[C@H]1C[C@@H]2CC[C@@H](C)[C@@](O)(O2)C(=O)C(=O)N2CCCC[C@H]2C(=O)O[C@H]([C@H](C)C[C@@H]2CC[C@@H](O)[C@H](OC)C2)CC(=O)[C@H](C)C=C(C)[C@@H](O)[C@@H](OC)C(=O)[C@H](C)C[C@H](C)/C=C/C=CC=C1C`, the Potency result was “inactive”.

In the case of `CCCCCCCCCCCCCCCCC(C(=O)O)C(O)(CC(=O)O)C(=O)O` (stereo not given), the Potency result was “inactive”.

On to `NC(=O)[C@@H]1C[C@]2(NC(=O)NC2=O)c2cc(F)ccc2O1`, for which the Potency result is “inactive”.

As to `NC(=O)[C@@H]1CCCN1C(=O)[C@H](Cc1cnc[nH]1)NC(=O)[C@@H]1CCC(=O)N1`, the Potency entry is “inactive”.

For `NC(N)=NCC1COC2(CCCCC2)O1` (stereo not given), the Potency entry is “inactive”.

`CC(=O)OCC(=O)[C@@]1(O)CC[C@H]2[C@@H]3C[C@H](C)C4=CC(=O)C=C[C@]4(C)[C@H]3[C@@H](O)C[C@@]21C`: the Potency entry was “inactive”.

On to `CCCCCCCCCCCCCC(=O)OCC(COP(=O)([O-])OCC[N+](C)(C)C)OC(=O)CCCCCCCCCCCCC` (stereo not given), for which the Potency result is “inactive”.

Take `COc1ccc(/C=C/C(=O)Nc2ccccc2C(=O)O)cc1OC`: the Potency was 1190 nM (active).

Turning to `NC[C@@H]1CC[C@@H](N)[C@@H](O[C@H]2[C@H](O)[C@@H](O[C@H]3O[C@H](CO)[C@@H](O)[C@H](N)[C@H]3O)[C@H](N)C[C@@H]2N)O1`, the Potency result is “inactive”.
